Source: PubChem BioAssay
TTR transcr act = TTR transcription activation, primary screen; SH-SY5Y TTR promoter Gaussia luciferase, luminescence; 100% = recombinant luciferase protein wells; activation, % at 16.7 µM; 92,000 tested, 1.3% active; AID 1117267;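 active = activation above the mean of all tested compounds plus 3 SD, cut at about 9.5% in these data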;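 also: cells exposed to compounds for one day before reading; 0% = median of all test compound wells on the plate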
HuH7 TTR inh = counter-screen for TTR activators: TTR transcription inhibitors in HuH7 cells | shares compounds with TTR transcr act | HuH7 TTR promoter-Gaussia luciferase reporter, luminescence | inhibition, % at 16.7 µM | 1,100 tested, 4% active | AID 1117279;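 active = average inhibition above the solvent-only control wells' mean plus 3 SD, cut at about 15% in these data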;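 also: 0% = cells with DMSO only and 100% = cells with inhibitor control FD; inhibitors lower well luminescence so higher value means more inhibition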
TTR act confirm = confirmation of human transthyretin transcription activators. shares compounds with TTR transcr act. activation, % at 16.7 µM. 1,100 tested, under 10 active. AID 1117280. SHSY5Y TTR promoter Gaussia luciferase, luminescence; 100% = purified Lucia enzyme wells, no cells;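 active = mean activation above a set limit taken from the earlier primary screen, cut at about 11% in these data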;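 also: 0% = DMSO-treated cells and 100% = recombinant Lucia luciferase without cells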
Numbers without * were called inactive. Many of the other results were omitted from the sample, so hits are more common in it than they were.

SMILES | TTR transcr act | others
Cc1cc2nc(-c3cccc(Cl)c3)c(CC3CCCCC3)n2c(C)c1Br | 2.1
C[C@H]1[C@@H](OC(=O)Nc2cc(Cl)ccc2Cl)CC[C@@]23CCCN2C(=O)CCC[C@@H]13 | -1.4
CC(C)N1CCC(C)(C(=O)Nc2ccc(-n3cccc3)cc2)C1 (configuration not stated) | 0.3
CN(C)CCCn1c(NCc2ccc3c(c2)OCO3)nc2ccccc21 | 10.0* | HuH7 TTR inh=-12.6;TTR act confirm=0.0
CCCCC(Sc1nc(N)c(NC(=O)c2ccc(OCC)cc2)c(=O)[nH]1)C(=O)O (configuration not stated) | 1.1
CC(C)CNC(=O)COCc1cc(-c2ccc3c(c2)OCO3)on1 | 11.7* | HuH7 TTR inh=-1.9;TTR act confirm=1.3
Cc1ccc(C2CC(c3ccccc3)=NN2C(=S)Nc2ccccc2)o1 (configuration not stated) | 11.3* | HuH7 TTR inh=24.8*;TTR act confirm=-0.1
C[C@H]1C2CC(OC(=O)Nc3ccc(C#N)cc3)C(C2)[C@H]2CCCCN21 (some centres not stated) | -0.1
CC(C)CN(C(=O)CSc1nc2ccccc2o1)c1c(N)n(Cc2ccccc2)c(=O)[nH]c1=O | 0.5
O=C(c1ccc(Cl)cc1)C1CCN(c2ncnc3sccc23)CC1 | -1.5
C[C@H]1[C@@H](OC(=O)Nc2ccc(Cl)cc2)CC[C@@]23CCCN2C(=O)CCC[C@@H]13 | -0.7
O=C1NC2CCCCC2C(=O)N1OS(=O)(=O)c1ccccc1 (configuration not stated) | -0.7
O=C1CSc2cc(Cl)ccc2N1 | -0.2
O=C(NCCc1cccs1)c1cccs1 | 0.3
CCN1C(=O)[C@H]2[C@H]3CN=C(SCc4ccc(C(=O)OC)cc4)N3[C@@](Cc3ccccc3)(C(=O)OC)[C@H]2C1=O | -0.6
O=S1(=O)[C@H]2C[C@@H]3C=C[C@@]2(CN1Cc1ccc(Cl)cc1)O3 | 17.4* | HuH7 TTR inh=-11.8;TTR act confirm=-0.1
Cc1cc(NS(=O)(=O)c2ccc(NC(=O)Cc3ccc([N+](=O)[O-])cc3)cc2)nc(C)n1 | 1.2
Cc1ccc(-c2c(NC(=O)c3cccc(C)c3)nc3ncccn23)cc1 | 2.2
COc1ccccc1NC(=O)CSc1nc(=O)n2cc(C)ccc2n1 | 11.7* | HuH7 TTR inh=-14.8;TTR act confirm=2.0
O=C(Cc1cccc(NC(=O)C2CCN(C(=O)C3CCCCC3)CC2)c1)Nc1cccc(C(=O)N2CCOCC2)c1 | -1.1
CSCC[C@H](NC(=O)[C@H]1CC[C@H](CNC(=O)[C@@H]2CCCN2)CC1)C(=O)O | 0.5
Cc1ccc(S(=O)(=O)N(C)C[C@H]2Oc3ccc(NC(=O)C4CCCCC4)cc3C(=O)N([C@H](C)CO)C[C@H]2C)cc1 | -1.2
COc1ccccc1CNC(=O)COC(=O)c1cc2ccccc2o1 | -0.7
Cc1cc(NC(=O)COC(=O)CCn2c(C)csc2=O)c([N+](=O)[O-])cc1C | -0.8
O=C(NCc1ccccc1)c1cc2ccccc2oc1=O | -0.2
SMILES | TTR transcr act | others
O=S(=O)(c1ccccc1)N1CCNCC1 | 0.7
COc1cccc(-c2ncc3ccccc3c2COC(=O)c2ccc(F)cc2)c1 | 4.4
Cc1ccccc1OCC(=O)OCC(=O)N1CCc2ccccc21 | -1.6
Cc1oc(=O)c(NC(=O)c2ccccc2)cc1C(C)O (configuration not stated) | 5.5
COC(=O)c1sccc1NC(=O)Nc1cccc(OC)c1 | 10.0* | HuH7 TTR inh=-7.3;TTR act confirm=0.3
COc1ccc2c(c1)OC[C@H]1[C@H]2N2C(=O)CN(CCc3c[nH]c4ccccc34)C(=O)[C@@]2(C)[C@H]1c1ccccc1 | -0.7
COc1ccc(OC)c(C2C(C(=O)O)c3ccccc3C(=O)N2C)c1 (configuration not stated) | -1.9
CCOC(=O)Cc1csc(SCC(=O)Nc2cc(Cl)ccc2Oc2ccccc2)n1 | 9.7* | HuH7 TTR inh=1.3;TTR act confirm=-1.4
S=C(NC1CCCC1)N1CCN(c2ccccn2)CC1 | 4.5
Cc1cc2nc(C3CCCCC3)c(CC(C)(C)C)n2c(C)c1Br | 0.4
Cc1ccc2nc(SCCC#N)nc(C)c2c1 | -2.7
O=C(NCCO)[C@H](Cc1ccccc1)NC1(C(=O)NCCN2CCOCC2)CCCCC1 | 1.5
C[C@H]1CN([C@@H](C)CO)C(=O)CCCn2cc(nn2)CO[C@@H]1CN(C)S(=O)(=O)c1cn(C)cn1 | -0.3
O=C1C=C(C#Cc2ccccc2)C[C@@H](c2ccc(F)cc2)C1 | -0.9
O=C(c1[nH]c(C(F)(F)F)nc1-c1ccccc1)N1CCN(c2ncccc2C(F)(F)F)CC1 | 0.5
COc1ccc(N2C(=O)C3C4C=CC(C4)C3C2=O)nn1 (configuration not stated) | 0.5
COc1ccc(OCCN(C)Cc2c(O)ccc3ccccc23)cc1 | 6.6
O=C(c1ccncc1)N1CCN(S(=O)(=O)c2ccccc2F)CC1 | -0.9
Cc1csc(SCC(=O)O)n1 | 6.9
Nc1ncnc2c1ncn2[C@@H]1O[C@H](CNS(=O)(=O)CCCCl)[C@@H](O)[C@H]1O | 5.1
CCOc1ccc2nc(S(=O)(=O)NC(=O)C3(C)CCN3C(=O)c3cccc(F)c3)sc2c1 (configuration not stated) | 0.2
C[C@H]1CN([C@@H](C)CO)S(=O)(=O)c2ccc(-c3ccncc3)cc2O[C@H]1CN(C)C(=O)c1cccc(F)c1 | -0.4
S=C(Nc1ccccc1Br)OCCN1CCCC12CCC(c1ccccc1)CC2 (configuration not stated) | -1.0
CC(NS(=O)(=O)OCC(Cl)(Cl)Cl)c1ccc(Br)cc1 (configuration not stated) | 3.2
Nc1ccccc1C(=O)N1O[C@@H]2C=C[C@H]1C2 | 0.1
SMILES | TTR transcr act | others
CCc1ccc2[nH]c3nc(N/N=C/c4ccc(O)cc4O)nnc3c2c1 | -1.7
CC1CCCCN1c1nnc(NC(=O)Cn2c(=O)oc3ccccc32)s1 (configuration not stated) | 19.3* | HuH7 TTR inh=-15.7;TTR act confirm=-1.2
Cc1ccc(C)c(N2CCN(C(c3ccccc3)c3nnnn3C(C)(C)C)CC2)c1 (configuration not stated) | 0.1
COC1=C(Nc2ccc(OC)cc2)C(=O)C(OC)=C(Nc2ccc(OC)cc2)C1=O | 1.1
C#CCOCCOCCOCCNc1nc(N2CCN(C(=O)Cn3cc(CCCCN)nn3)CC2)nc(N2CCN(C(=O)[C@H]([C@@H](C)CC)n3cc(CCCN=C(N)N)nn3)CC2)n1 | -1.1
COc1ccc(C(=O)COc2ccc(C(C)=O)cc2OC)cc1OC | 0.1
O=C1CCC(CCc2nc3ccccc3[nH]2)(c2ccccc2)C(=O)N1 (configuration not stated) | 21.5* | HuH7 TTR inh=7.7;TTR act confirm=3.2
Cc1ccc2cccc(S(=O)(=O)Nc3ccc4c(c3)OCO4)c2n1 | 14.0* | HuH7 TTR inh=-19.2;TTR act confirm=1.9
Cc1ccc(S(=O)(=O)n2c(N)nc3cc(C)c(C)cc32)cc1 | 1.9
CCOC(=O)Cn1nc2sc3ccccc3n2c(=O)c1=O | 2.2
CCc1nccn1S(=O)(=O)c1cc(OC)ccc1OC | 3.2
Cc1cc(N2CCN(C)CC2)nc2ccc(NC(=S)N3CCCCCC3)cc12 | 9.7* | HuH7 TTR inh=-24.9;TTR act confirm=-0.3
COc1ccc(CN(C)C(=O)Cn2ccc(NC(=O)OCc3ccccc3)nc2=O)cc1OC | -1.8
O=C(OCc1ccccc1)c1cn(-c2ccccc2)nc1-c1ccncc1 | 17.8* | HuH7 TTR inh=-10.3;TTR act confirm=-1.1
Cc1ccccc1NC(=O)c1ccc2c(O)c(S(=O)(=O)c3ccccc3)c(=O)[nH]c2c1 | -2.4
